# Laboratory results from PubChem BioAssay (EPA / NIEHS).
# Where “and” joins values, the source holds several entries; their conditions need not be identical. Equal values may be shown once. Inconclusive results are not listed. Calls of active or inactive are those of the source. Rule for the calls, unless noted: active = hit-call score of the fitted dose curve at least 0.9, where 1 is the maximum; inconclusive = response in the unintended direction; inactive = score below 0.9.
# Experiments:
# [1] = biological target: human Retinoic Acid Receptor beta (RARb), RARB (gene 5915) (UniProt P10826); assay: ATG_RARb_TRANS: Attagene TRANS-FACTORIAL HepG2 Assay for human Retinoic Acid Receptor beta (AID 2283004)
# Sequence of human Retinoic Acid Receptor beta (RARb), RARB (gene 5915) (P10826 whole entry, looked up, the tested form may be a part): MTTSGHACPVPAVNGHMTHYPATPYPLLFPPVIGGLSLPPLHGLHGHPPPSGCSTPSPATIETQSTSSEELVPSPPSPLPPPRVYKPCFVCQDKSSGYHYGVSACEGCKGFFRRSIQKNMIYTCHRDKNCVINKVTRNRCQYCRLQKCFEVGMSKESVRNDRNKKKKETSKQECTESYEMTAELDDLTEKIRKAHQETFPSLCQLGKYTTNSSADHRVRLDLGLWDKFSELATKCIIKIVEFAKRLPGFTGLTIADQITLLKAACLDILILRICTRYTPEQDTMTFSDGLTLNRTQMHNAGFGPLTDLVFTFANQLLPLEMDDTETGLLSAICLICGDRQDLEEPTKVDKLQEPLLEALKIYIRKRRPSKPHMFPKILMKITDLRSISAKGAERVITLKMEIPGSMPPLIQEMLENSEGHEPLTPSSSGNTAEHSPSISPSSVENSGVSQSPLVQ
# In short: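 HepG2 cells transiently transfected with multiplexed GAL4-UAS reporter units expressing chimeric NR–Gal4 fusions; 24 h compound exposure. Reporter mRNA quantified by RT-PCR, 6-FAM labelling, HpaI digestion and capillary electrophoresis; gain-of-signal fitted against DMSO baseline.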
# [2] = biological target: Retinoic acid receptor alpha (Homo sapiens) (UniProt P10276); assay: ATG_RARa_TRANS: Attagene TRANS-FACTORIAL HepG2 Assay for human Retinoic Acid Receptor alpha (RARa) (AID 2283005)
# Sequence of Retinoic acid receptor alpha (Homo sapiens) (P10276 whole entry, looked up, the tested form may be a part): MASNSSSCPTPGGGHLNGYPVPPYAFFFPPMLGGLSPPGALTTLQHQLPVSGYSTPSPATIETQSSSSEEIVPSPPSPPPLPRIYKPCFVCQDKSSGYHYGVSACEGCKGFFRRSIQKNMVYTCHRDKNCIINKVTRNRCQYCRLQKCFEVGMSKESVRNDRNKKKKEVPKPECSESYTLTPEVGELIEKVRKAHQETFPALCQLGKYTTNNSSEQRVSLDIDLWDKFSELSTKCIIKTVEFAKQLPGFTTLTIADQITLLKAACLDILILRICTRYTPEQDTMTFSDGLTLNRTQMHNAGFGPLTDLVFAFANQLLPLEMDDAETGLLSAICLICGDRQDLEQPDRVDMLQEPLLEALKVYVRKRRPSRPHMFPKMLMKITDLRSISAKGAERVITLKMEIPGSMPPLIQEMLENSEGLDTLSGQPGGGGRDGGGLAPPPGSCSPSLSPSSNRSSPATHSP
# In short: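 HepG2 cells transiently transfected with multiple reporter units expressing chimeric RARα-GAL4 fusion, with GAL4-UAS-driven reporters. After 24 h compound exposure, reporter mRNA induction quantified by RT-PCR and capillary electrophoresis with fluorescent labeling; gain-of-signal fitted relative to DMSO control.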
# [3] = biological target: human Retinoic Acid Receptor gamma (RARg), RARG (gene 5916) (UniProt P13631); assay: ATG_RARg_TRANS: Attagene TRANS-FACTORIAL HepG2 Assay for human Retinoic Acid Receptor gamma (RARg) (AID 2283009)
# Sequence of human Retinoic Acid Receptor gamma (RARg), RARG (gene 5916) (P13631 whole entry, looked up, the tested form may be a part): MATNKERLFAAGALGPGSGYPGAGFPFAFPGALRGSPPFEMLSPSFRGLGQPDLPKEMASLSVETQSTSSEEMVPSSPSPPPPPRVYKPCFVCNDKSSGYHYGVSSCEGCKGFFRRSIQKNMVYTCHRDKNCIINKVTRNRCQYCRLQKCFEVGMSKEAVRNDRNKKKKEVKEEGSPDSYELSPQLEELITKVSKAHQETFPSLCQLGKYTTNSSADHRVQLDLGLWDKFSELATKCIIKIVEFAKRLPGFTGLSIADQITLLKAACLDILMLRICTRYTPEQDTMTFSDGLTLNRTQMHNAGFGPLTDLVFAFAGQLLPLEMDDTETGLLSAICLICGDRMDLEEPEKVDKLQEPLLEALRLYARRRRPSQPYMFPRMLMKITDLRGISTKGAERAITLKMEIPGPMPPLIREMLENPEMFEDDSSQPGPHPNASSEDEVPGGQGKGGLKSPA
# In short: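 HepG2, RARg-GAL4 TRANS system, 24 h exposure; reporter mRNA by RT-PCR + CE fluorescence; increase over DMSO.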
# [4] = biological target: Bile acid receptor (Homo sapiens) (UniProt Q96RI1); assay: OT_FXR_FXRSRC1_1440: Odyssey Thera (OT) 24-hour HEK293T Protein-Complementation Assay for Farnesoid X receptor/SRC-1 Co-activator (AID 2283384)
# Sequence of Bile acid receptor (Homo sapiens) (Q96RI1 whole entry, looked up, the tested form may be a part): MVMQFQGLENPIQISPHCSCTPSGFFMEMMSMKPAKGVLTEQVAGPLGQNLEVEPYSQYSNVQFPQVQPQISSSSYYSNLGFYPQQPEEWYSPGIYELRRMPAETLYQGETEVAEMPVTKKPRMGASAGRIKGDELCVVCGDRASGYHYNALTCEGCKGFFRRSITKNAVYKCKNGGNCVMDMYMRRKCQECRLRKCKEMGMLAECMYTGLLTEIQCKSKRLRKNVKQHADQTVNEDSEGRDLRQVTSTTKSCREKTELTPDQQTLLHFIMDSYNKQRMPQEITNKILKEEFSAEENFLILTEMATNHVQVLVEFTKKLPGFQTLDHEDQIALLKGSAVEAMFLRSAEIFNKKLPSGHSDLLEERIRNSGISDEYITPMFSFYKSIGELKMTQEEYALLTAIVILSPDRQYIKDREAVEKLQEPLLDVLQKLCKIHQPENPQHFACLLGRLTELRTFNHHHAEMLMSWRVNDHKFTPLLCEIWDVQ
# In short: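 Cell-based binding reporter: interaction of FXR with SRC-1 brings reporter fragments together, giving a fluorescence signal read 24 h after dosing of HEK293T cells.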
# [5] = tested on: Thyroperoxidase (TPO), gene 54314; assay: CCTE_Simmons_AUR_rTPO: CCTE's Amplex UltraRed Assay for Thyroperoxidase (TPO) Inhibition, Simmons Lab (AID 2283662);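 note: potency for loss of signal meaning inhibition of peroxidase activity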
# In short: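 Cell-free peroxidase activity assay using rat thyroid gland microsomes with excess H2O2 (300 uM) and 25 uM Amplex UltraRed. Compounds tested from 5 nM to 87.5 uM; fluorescence measured after 30 min at 37C, analysed relative to DMSO baseline.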
# [6] = CCTE_Simmons_CellTiterGLO_HEK293T: Viability Assessment in CCTE's Assays for Thyroperoxidase (TPO) Inhibition, Simmons Lab (AID 2283665);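 for AC50: cells exposed to compound for 24 h before readout; actives reduce ATP signal below DMSO vehicle meaning cytotoxicity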
# In short: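 Cytotoxicity counter-screen: human HEK293T cells in low-serum (1% FBS) medium receive test chemical, 5 nM to 87.5 uM final, for 24 h; ATP is quantified by luciferase luminescence.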
# [7] = biological target: Luciferin 4-monooxygenase (Photinus pyralis) (UniProt P08659); assay: CCTE_Simmons_QuantiLum_inhib_2: CCTE's Firefly Luciferase Inhibition Assay, Simmons Lab (AID 2283767);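 for AC50: potency for inhibitors that lower luciferase luminescence relative to DMSO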
# Sequence of Luciferin 4-monooxygenase (Photinus pyralis) (P08659 whole entry, looked up): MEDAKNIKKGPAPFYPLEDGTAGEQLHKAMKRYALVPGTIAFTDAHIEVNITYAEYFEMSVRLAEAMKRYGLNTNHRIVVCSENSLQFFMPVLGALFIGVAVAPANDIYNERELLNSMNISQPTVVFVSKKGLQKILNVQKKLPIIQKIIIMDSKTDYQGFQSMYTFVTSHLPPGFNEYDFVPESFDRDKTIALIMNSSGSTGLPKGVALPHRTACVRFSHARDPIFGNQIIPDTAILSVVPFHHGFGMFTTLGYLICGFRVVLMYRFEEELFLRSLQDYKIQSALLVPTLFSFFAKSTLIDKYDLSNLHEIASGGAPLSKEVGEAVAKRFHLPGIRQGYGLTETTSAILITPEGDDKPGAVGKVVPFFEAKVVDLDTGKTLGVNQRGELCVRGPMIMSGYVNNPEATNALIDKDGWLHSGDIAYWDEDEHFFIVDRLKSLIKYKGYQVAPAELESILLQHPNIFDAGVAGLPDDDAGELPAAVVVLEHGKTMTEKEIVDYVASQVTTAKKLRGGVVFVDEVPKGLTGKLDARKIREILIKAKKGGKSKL
# In short: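 Counter-screen for nonspecific enzyme inhibition: purified firefly luciferase incubated 30 min at 37C with chemicals up to 87.5 uM final, then luminescence measured after luciferin/dATP injection; activity fitted against DMSO baseline.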
# [8] = read-out: Secreted IgG (sIgG), gene 3500; assay: BSK_BT_sIgG: BioMAP Diversity Plus: BT Assay for Secreted IgG (sIgG) Biomarker Activity (AID 2284226; active = hit-call score of the fitted dose curve at least 0.9, where 1 is the maximum; inactive = score below 0.9); conditions: primary human B cells with PBMC
# In short: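 Secreted IgG from a human primary B cell–PBMC co-culture was measured by ELISA 24 hours after dosing, with DMSO defining baseline activity.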
# [9] = read-out: Interleukin 6 (IL6), IL6 (gene 3569); assay: BSK_BT_xIL6: BioMAP Diversity Plus: BT Assay for Interleukin 6 (IL6) Biomarker Activity (AID 2284228; active = hit-call score of the fitted dose curve at least 0.9, where 1 is the maximum; inactive = score below 0.9); conditions: primary human B cells with PBMC
# In short: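 Human B cell plus PBMC co-culture exposed to test chemical for 24 h; secreted IL-6 quantified by Luminex xMAP bead assay. Activity fitted in the positive direction against DMSO as negative control and baseline.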
# [10] = read-out: Vascular cell adhesion molecule 1 (VCAM1), VCAM1 (gene 7412); assay: BSK_MyoF_VCAM1: BioMAP Diversity Plus: MyoF Assay for Vascular cell adhesion molecule 1 (VCAM1) Biomarker Activity (AID 2284231; active = hit-call score of the fitted dose curve at least 0.9, where 1 is the maximum; inactive = score below 0.9); conditions: primary human lung fibroblasts
# In short: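 Primary human lung fibroblasts were dosed with test chemical for 24 h, then cell-surface VCAM-1 was measured by ELISA. Activity was fitted in the positive direction against DMSO as negative control and baseline.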
# [11] = read-out: Actin alpha 1 (ACTA1), ACTA1 (gene 58); assay: BSK_MyoF_ACTA1: BioMAP Diversity Plus: MyoF Assay for Actin alpha 1 (ACTA1) Biomarker Activity (AID 2284244; active = hit-call score of the fitted dose curve at least 0.9, where 1 is the maximum; inactive = score below 0.9); conditions: primary human lung fibroblasts
# In short: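 Measured by ELISA: alpha-smooth muscle actin in human primary lung fibroblasts 24 h after dosing, with DMSO as baseline and upward signal change as the fitted direction.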
# [12] = read-out: Basic fibroblast growth factor (bFGF), FGF2 (gene 2247); assay: BSK_MyoF_bFGF: BioMAP Diversity Plus: MyoF Assay for Basic fibroblast growth factor (bFGF) Biomarker Activity (AID 2284246; active = hit-call score of the fitted dose curve at least 0.9, where 1 is the maximum; inactive = score below 0.9); conditions: primary human lung fibroblasts
# In short: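 In this multiplexed cell system, lung fibroblasts (human primary) receive test chemical for 24 h before ELISA detection of bFGF; DMSO defines baseline and the analysis direction is positive.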
# [13] = read-out: Interleukin-8 (IL8), CXCL8 (gene 3576); assay: BSK_MyoF_IL8: BioMAP Diversity Plus: MyoF Assay for Interleukin-8 (IL8) Biomarker Activity (AID 2284261; active = hit-call score of the fitted dose curve at least 0.9, where 1 is the maximum; inactive = score below 0.9); conditions: primary human lung fibroblasts
# In short: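 ELISA read-out of IL-8 from primary human lung fibroblasts, 24 h post-dose; positive-direction curve fitting relative to DMSO vehicle baseline.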
# Decorin, DCN (gene 1634) = assay: BSK_MyoF_Decorin: BioMAP Diversity Plus: MyoF Assay for Decorin Biomarker Activity (AID 2284265; active = hit-call score of the fitted dose curve at least 0.9, where 1 is the maximum; inactive = score below 0.9); conditions: primary human lung fibroblasts
# In short: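 Human lung fibroblasts in the MyoF system were exposed to compound for 24 h, after which decorin was quantified by ELISA. Activity was fitted in the positive direction relative to DMSO negative control.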
# [14] = BSK_MyoF_SRB: Viability Assessment in the BioMAP Diversity Plus: MyoF Assay (AID 2284267; active = hit-call score of the fitted dose curve at least 0.9, where 1 is the maximum; inactive = score below 0.9;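 note: total protein by SRB absorbance in parallel cultures as cytotoxicity measure; cells assessed 24 h after compound addition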); conditions: primary human lung fibroblasts
# In short: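 Cytotoxicity in primary human lung fibroblasts is gauged by SRB total-protein staining 24 h after dosing, with DMSO as the negative control.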
# [15] = biological target: rat Thyrotropin Releasing Hormone Receptor (TRH), Trhr (gene 25570) (UniProt Q01717); assay: NVS_GPCR_rTRH: NovaScreen (NVS) G Protein-Coupled Receptor Assay for rat Thyrotropin Releasing Hormone Receptor (TRH) (AID 2283329);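 note: hit means lower bound tracer signal versus DMSO baseline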
# Sequence of rat Thyrotropin Releasing Hormone Receptor (TRH), Trhr (gene 25570) (Q01717 whole entry, looked up): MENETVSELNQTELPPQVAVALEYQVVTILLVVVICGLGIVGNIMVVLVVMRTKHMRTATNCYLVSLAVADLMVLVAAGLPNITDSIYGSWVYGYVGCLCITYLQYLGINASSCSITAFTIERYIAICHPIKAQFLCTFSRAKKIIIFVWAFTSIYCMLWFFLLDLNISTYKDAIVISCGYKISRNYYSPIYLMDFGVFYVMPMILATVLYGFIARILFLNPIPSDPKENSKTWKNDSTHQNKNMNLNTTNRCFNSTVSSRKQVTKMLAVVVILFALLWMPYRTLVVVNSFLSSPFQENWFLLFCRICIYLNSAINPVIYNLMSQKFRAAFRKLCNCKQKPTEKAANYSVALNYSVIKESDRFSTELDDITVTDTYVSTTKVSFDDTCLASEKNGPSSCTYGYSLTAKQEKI
# In short: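 Rat forebrain membrane prep, radioligand displacement, filter scintillation readout at 4 h. Single conc 25 uM, duplicate; actives retested as concentration series. DMSO = negative control/baseline.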
# [16] = biological target: human Peripheral-type Benzodiazepine Receptor (PBR), TSPO (gene 706) (UniProt P30536); assay: NVS_MP_hPBR: NovaScreen (NVS) Membrane Protein Assay for human Peripheral-type Benzodiazepine Receptor (PBR) (AID 2283331);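 note: hits reduce radioligand binding relative to DMSO baseline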
# Sequence of human Peripheral-type Benzodiazepine Receptor (PBR), TSPO (gene 706) (P30536 whole entry, looked up): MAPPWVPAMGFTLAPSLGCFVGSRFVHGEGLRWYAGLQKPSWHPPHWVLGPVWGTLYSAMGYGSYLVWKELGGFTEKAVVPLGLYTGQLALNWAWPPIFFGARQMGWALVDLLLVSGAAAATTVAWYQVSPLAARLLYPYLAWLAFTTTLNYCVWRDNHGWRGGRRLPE
# In short: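 Human colonic cell membranes were incubated with test chemical for 1 hour; radioligand binding was measured by filter-based scintillation counting. Primary screen ran in duplicate at 25 uM, with actives followed in concentration series; loss of signal versus DMSO baseline.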
# [17] = CEETOX_H295R_MTT_cell_viability: Viability Assessment in the CeeTox HT-H295R MTT Assay (AID 2283718; active = hit-call score of the fitted dose curve at least 0.9, where 1 is the maximum; inactive = score below 0.9)
# In short: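 H295R cells prestimulated 48 h with 10 uM forskolin, then exposed 48 h to test chemical (0.1% DMSO final). Viability by MTT (0.5 mg/ml, 4 h, 37 C), absorbance 570/650 nm; percent change versus DMSO, bidirectional fit.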
# [18] = biological target: Glucocorticoid receptor (Homo sapiens) (UniProt P04150); assay: ATG_GR_TRANS: Attagene TRANS-FACTORIAL HepG2 Assay for human Glucocorticoid Receptor (GR) (AID 2282978); conditions: HepG2 Attagene TRANS GR reporter, mRNA transcription;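 note: activators score as hits since higher reporter transcript over DMSO is fitted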
# Sequence of Glucocorticoid receptor (Homo sapiens) (P04150 whole entry, looked up, the tested form may be a part): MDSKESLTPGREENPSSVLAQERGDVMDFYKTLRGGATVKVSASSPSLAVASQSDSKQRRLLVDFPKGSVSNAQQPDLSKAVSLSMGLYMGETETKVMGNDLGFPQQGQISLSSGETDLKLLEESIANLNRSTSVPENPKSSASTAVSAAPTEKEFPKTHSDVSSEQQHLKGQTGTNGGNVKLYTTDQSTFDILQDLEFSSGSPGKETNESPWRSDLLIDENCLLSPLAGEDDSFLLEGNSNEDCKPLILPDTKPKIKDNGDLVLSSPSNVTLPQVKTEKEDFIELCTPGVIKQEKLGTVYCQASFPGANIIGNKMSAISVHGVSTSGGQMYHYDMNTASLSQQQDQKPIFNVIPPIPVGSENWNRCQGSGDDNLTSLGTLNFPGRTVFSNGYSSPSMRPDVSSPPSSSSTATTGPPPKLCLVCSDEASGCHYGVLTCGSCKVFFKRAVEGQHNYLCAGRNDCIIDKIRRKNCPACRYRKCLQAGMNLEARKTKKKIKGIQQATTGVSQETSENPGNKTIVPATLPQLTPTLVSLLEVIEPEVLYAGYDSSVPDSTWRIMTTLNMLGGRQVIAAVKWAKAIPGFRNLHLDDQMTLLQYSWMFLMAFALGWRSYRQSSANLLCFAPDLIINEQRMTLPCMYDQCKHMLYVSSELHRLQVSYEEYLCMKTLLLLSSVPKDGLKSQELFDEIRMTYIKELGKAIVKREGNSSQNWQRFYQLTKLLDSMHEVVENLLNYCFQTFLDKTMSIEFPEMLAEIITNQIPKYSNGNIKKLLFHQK
# In short: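 Fluorescent capillary-electrophoresis quantitation of reporter mRNA is the readout, taken 24 h after dosing human HepG2 cells carrying transiently transfected GAL4-UAS reporter units activated by chimeric NR-GAL4 fusions; activity scored as induction over DMSO.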
smiles,measurement,setting,value
CC(C)(O)C#N,outcome,[1],inactive
same,outcome,[2],inactive
same,outcome,[3],inactive
same,outcome,[4],inactive
same,AC50,[5],36.7 µM (active)
same,outcome,[6],inactive
same,outcome,[7],inactive
CC[N+](=O)[O-],outcome,[1],inactive
O=C1C=CC(=O)C=C1,AC50,[8],10.9 µM (active) and 28 µM (active)
same,AC50,[9],11.3 µM (active) and 25.7 µM (active)
same,AC50,[10],34 µM (active) and 29.6 µM (active)
same,AC50,[11],30.9 µM (active) and 20 µM (active)
same,AC50,[12],34.7 µM (active) and 30.6 µM (active)
same,AC50,[13],9.01 µM (active) and 4.78 µM (active)
same,outcome,"Decorin, DCN (gene 1634)",inactive
same,AC50,[14],30.6 µM (active) and 29 µM (active)
Oc1ccc(Cl)cc1,outcome,[1],inactive
same,outcome,[15],inactive
same,AC50,[16],12.3 µM (active)
O=S(=O)(c1ccccc1)c1ccccc1,outcome,[2],inactive
same,outcome,[3],inactive
same,AC50,[16],10.1 µM (active)
same,outcome,[8],inactive
same,outcome,[9],inactive
same,outcome,[10],inactive
same,outcome,[11],inactive
same,outcome,[12],inactive
same,outcome,[13],inactive
same,outcome,"Decorin, DCN (gene 1634)",inactive
same,outcome,[14],inactive
Nc1ccc(Cl)c(Cl)c1,AC50,[5],1.16 µM (active)
same,AC50,[6],2.18 µM (active)
same,outcome,[17],inactive
same,outcome,[7],inactive
C=C(Cl)CCl,outcome,[18],inactive
same,outcome,[3],inactive
S=c1[nH]c2ccccc2[nH]1,AC50,[5],0.0688 µM (active)
same,outcome,[6],inactive
same,AC50,[7],2.02 µM (active)
CCCCCCCCCCCCCCCC[N+](C)(C)C,outcome,[15],inactive
same,AC50,[16],12.3 µM (active)
same,AC50,[5],51.5 µM (active)
same,AC50,[6],10.2 µM (active)
same,AC50,[7],92.4 µM (active)
ClC1=C(Cl)[C@]2(Cl)[C@@H]3[C@@H](Cl)[C@H](Cl)C[C@@H]3[C@@]1(Cl)C2(Cl)Cl,outcome,[3],inactive
CC(C)c1ccc(O)cc1,AC50,[5],2.24 µM (active)
same,outcome,[6],inactive
same,outcome,[7],inactive
O=C(NCNC(=O)NC1C(=O)NC(=O)N1CO)NC1C(=O)NC(=O)N1CO (centres undefined),outcome,[2],inactive
same,outcome,[3],inactive
same,outcome,[4],inactive
CN(C)CCC#N,outcome,[18],inactive
same,outcome,[2],inactive
same,outcome,[3],inactive
O=C(O)CCl,AC50,[5],18.1 µM (active)
same,outcome,[6],inactive
same,outcome,[7],inactive
Nc1ccccc1,AC50,[5],0.759 µM (active)
same,outcome,[6],inactive
same,outcome,[7],inactive
COCC(=O)N(c1c(C)cccc1C)N1CCOC1=O,outcome,[8],inactive
same,outcome,[9],inactive
same,outcome,[10],inactive
same,outcome,[11],inactive
same,outcome,[12],inactive
same,outcome,[13],inactive
same,outcome,"Decorin, DCN (gene 1634)",inactive
same,outcome,[14],inactive
CCC1CCC(=O)O1 (centres undefined),outcome,[1],inactive
same,outcome,[2],inactive
CCC(Br)(CC)C(=O)NC(N)=O,outcome,[1],inactive
CN(C)C(=O)C(c1ccccc1)c1ccccc1,outcome,[15],inactive
O=C(CCl)c1ccccc1,outcome,[18],inactive
same,outcome,[1],inactive
same,outcome,[2],inactive
same,outcome,[3],inactive
same,AC50,[5],43.8 µM (active)
same,AC50,[6],43.8 µM (active)
same,outcome,[7],inactive
